This is part of a sample that, as a whole, favours compounds with a hit. Of some 79,000 tested, about 15% had one in any assay. The source made the active and inactive calls. No stated cut-off is given here; in the data, active means growth inhibition above about 70%; inactive means the rest.
Experiments:
[1] = NCI Yeast Anticancer Drug Screen. Data for the rad52 strain (AID 147);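 further: 0% = growth of vehicle-treated control cultures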; details: S. cerevisiae rad52 mutant growth inhibition, active compounds read high
Outline: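 Read-out: growth inhibition versus vehicle-treated controls. Cells were a DNA repair-deficient yeast strain treated with compounds.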

[2] = NCI Yeast Anticancer Drug Screen. Data for the wt1 strain (AID 149);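 further: 0% = growth of vehicle-treated wt1 cultures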; details: S. cerevisiae wt1 strain (SPY 50644) growth inhibition, active compounds read high
Outline: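 Readout: yeast growth inhibition, normalised to vehicle controls, in the wt1 strain exposed to test compounds.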

[3] = NCI Yeast Anticancer Drug Screen. Data for the rad50EPP+ strain (AID 151);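 further: 0% = growth of vehicle-treated control cultures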; details: S. cerevisiae rad50 mutant strain, active compounds read high
Outline: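 Growth inhibition read against vehicle controls in rad50EPP+ yeast, a strain altered in DNA damage repair, after compound exposure.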

[4] = NCI Yeast Anticancer Drug Screen. Data for the mgt1 strain (AID 153); details: S. cerevisiae mgt1 mutant growth inhibition, active compounds read high
Outline: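 mgt1 yeast grown with test compound; read-out is growth inhibition versus vehicle-treated cultures.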

[5] = NCI Yeast Anticancer Drug Screen. Data for the rad50 strain (AID 155);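 further: 0% = growth of vehicle-only cultures of the same strain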; details: S. cerevisiae rad50 strain growth inhibition, active compounds read high
Outline: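 Compounds were tested on a yeast strain with an engineered DNA damage repair alteration; the reported value is growth inhibition normalised to vehicle treatment.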

[6] = NCI Yeast Anticancer Drug Screen. Data for the mec2-1 strain (AID 157); details: S. cerevisiae mec2-1 strain, active compounds read high
Outline: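 Yeast mec2-1 mutant treated with compound. Readout: growth inhibition vs vehicle controls.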

[7] = NCI Yeast Anticancer Drug Screen. Data for the rad14 strain (AID 159);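 further: 0% = growth of vehicle-treated control cultures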; details: S. cerevisiae rad14 strain growth inhibition, active compounds read high
Outline: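 Compound-treated yeast with a defined DNA-repair lesion; growth inhibition normalised to vehicle-treated cultures.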

[8] = NCI Yeast Anticancer Drug Screen. Data for the sgs1 mgt1 strain (AID 161);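 further: 0% = growth of cultures given vehicle only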; details: S. cerevisiae sgs1 mgt1 strain, active compounds read high
Outline: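 Genetically altered yeast, compound exposure, growth inhibition relative to vehicle.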

[9] = NCI Yeast Anticancer Drug Screen. Data for the CLN2oe strain (AID 163);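 further: 0% = growth of vehicle-only control cultures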; details: S. cerevisiae CLN2oe strain, active compounds read high
Outline: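 Read-out: yeast growth inhibition, expressed relative to vehicle-only controls. The strain bears an engineered cell-cycle alteration.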

[10] = NCI Yeast Anticancer Drug Screen. Data for the cln2 rad14 strain (AID 165);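 further: 0% = growth equal to vehicle treated cultures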; details: S. cerevisiae cln2 rad14 strain, active compounds read high
Outline: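 cln2 rad14 yeast strain; compound exposure; growth inhibition read vs vehicle controls.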

[11] = NCI Yeast Anticancer Drug Screen. Data for the bub3 strain (AID 167); details: S. cerevisiae bub3 mutant strain, active compounds read high
Outline: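 Growth of a checkpoint-deficient yeast mutant is measured after compound exposure. Values represent inhibition relative to vehicle.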

[12] = NCI Yeast Anticancer Drug Screen. Data for the wt2 strain (AID 169);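 further: 0% = growth of vehicle-treated yeast cultures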; details: S. cerevisiae wt2 strain growth inhibition, active compounds read high
Outline: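 Read-out: growth inhibition versus vehicle-treated control cultures after compound exposure of the yeast strain.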

[13] = NCI Yeast Anticancer Drug Screen. Data for the mlh1 strain (AID 171);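 further: 0% = growth of vehicle-treated control cultures of the same strain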; details: S. cerevisiae mlh1 strain growth inhibition, active compounds read high
Outline: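 Read-out: growth inhibition versus vehicle controls. Strain: engineered yeast with a defined DNA repair or cell cycle defect, compound-treated.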

[14] = NCI Yeast Anticancer Drug Screen. Data for the sgs1 strain (AID 173);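 further: 0% = growth of vehicle-only control cultures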; details: S. cerevisiae sgs1 mutant, active compounds read high
Outline: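 Read-out: yeast growth inhibition relative to vehicle controls, following compound exposure of a strain with a defined DNA repair/cell cycle alteration.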

[15] = NCI Yeast Anticancer Drug Screen. Data for the mlh1 rad18 strain (AID 175); details: S. cerevisiae mlh1 rad18 strain growth inhibition, active compounds read high
Outline: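 Yeast w/ defined DNA-repair lesions; compound exposure; growth vs vehicle controls → % inhibition.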

[16] = NCI Yeast Anticancer Drug Screen. Data for the rad18 strain (AID 177); details: S. cerevisiae rad18 mutant growth inhibition, active compounds read high
Outline: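 Readout: growth inhibition vs vehicle controls. Cells: genetically altered yeast strain, DNA repair defect.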

[17] = at 5.0 µM (retest, dose inferred, filed as 0.5)
[18] = at 50.0 µM (retest, dose inferred, filed as 5.0)

Measured: growth inhibition

Cc1nc2ccccc2nc1NNc1ccccc1
active: [3]; at 100.0 µM 84% | [5]; at 50.0 µM 81.3% | [10]; [17] 79% | [11]; at 50.0 µM 74%
inactive: [1]; at 1.2 µM -5% | [1]; at 3.7 µM -8% | [1]; at 11.0 µM -4% | [1]; at 33.0 µM 4% | [1]; at 100.0 µM 24% | [2]; at 1.2 µM 4% | [2]; at 3.7 µM 9% | [2]; at 11.0 µM 14% | [2]; at 33.0 µM 17% | [2]; at 100.0 µM 20% | [3]; at 1.2 µM -9% | [3]; at 3.7 µM -5% | [3]; at 11.0 µM 22% | [3]; at 33.0 µM 65% | [4]; at 1.2 µM 4% | [4]; at 3.7 µM 3% | [4]; at 11.0 µM 3% | [4]; at 33.0 µM -13% | [4]; at 100.0 µM 26% | [5]; at 1.2 µM -6% | [5]; at 3.7 µM -12% | [5]; [17] 17% | [5]; at 11.0 µM 9% | [5]; at 33.0 µM 46% | [5]; [18] 34% | [5]; at 100.0 µM 60% | [6]; at 1.2 µM -2% | [6]; at 3.7 µM 0% | [6]; [17] -7% | [6]; at 11.0 µM 9% | [6]; at 33.0 µM 11% | [6]; [18] 39% | [6]; at 50.0 µM 41.6% | [6]; at 100.0 µM 22% | [7]; at 1.2 µM -3% | [7]; at 3.7 µM -7% | [7]; at 11.0 µM 0% | [7]; at 33.0 µM 7% | [7]; at 100.0 µM 38% | [8]; [17] 13% | [8]; [18] 32% | [8]; at 50.0 µM 36% | [9]; at 1.2 µM -7% | [9]; at 3.7 µM -2% | [9]; at 11.0 µM 10% | [9]; at 33.0 µM 18% | [9]; at 100.0 µM 18% | [10]; [18] 48% | [10]; at 50.0 µM -11.8% | [11]; at 1.2 µM 6% | [11]; at 3.7 µM 9% | [11]; [17] 38% | [11]; at 11.0 µM 28% | [11]; at 33.0 µM 51% | [11]; [18] 44% | [11]; at 100.0 µM 63% | [12]; at 1.2 µM 3% | [12]; at 3.7 µM 5% | [12]; at 11.0 µM 14% | [12]; at 33.0 µM 23% | [12]; at 100.0 µM 22% | [13]; at 1.2 µM 1% | [13]; at 3.7 µM -4% | [13]; at 11.0 µM 7% | [13]; at 33.0 µM 30% | [13]; at 100.0 µM 41% | [14]; at 1.2 µM 1% | [14]; at 3.7 µM 1% | [14]; at 11.0 µM 8% | [14]; at 33.0 µM 16% | [14]; at 100.0 µM 24% | [15]; [17] -8% | [15]; [18] 28% | [15]; at 50.0 µM 56.6% | [16]; at 1.2 µM -3% | [16]; at 3.7 µM -2% | [16]; at 11.0 µM -5% | [16]; at 33.0 µM 30% | [16]; at 100.0 µM 58%

C=C1CC(CCCl)(c2ccccc2)OC1=O (stereo unspecified)
inactive: [1]; at 1.2 µM -37% | [1]; at 3.7 µM -25% | [1]; at 11.0 µM 17% | [2]; at 1.2 µM -13% | [2]; at 3.7 µM -16% | [2]; at 11.0 µM 25% | [3]; at 1.2 µM 0% | [3]; at 3.7 µM 2% | [3]; at 11.0 µM 19% | [3]; at 33.0 µM 48% | [4]; at 1.2 µM -25% | [4]; at 3.7 µM -3% | [5]; at 1.2 µM 0% | [5]; at 3.7 µM 13% | [5]; [17] 4% | [5]; at 11.0 µM 33% | [6]; at 1.2 µM -4% | [6]; at 3.7 µM 16% | [6]; [17] 13% | [6]; at 11.0 µM 65% | [7]; at 1.2 µM -2% | [7]; at 3.7 µM 25% | [7]; at 11.0 µM 60% | [8]; [17] -8% | [9]; at 1.2 µM 4% | [9]; at 3.7 µM 7% | [9]; at 11.0 µM 24% | [10]; [17] 18% | [11]; at 1.2 µM -6% | [11]; at 3.7 µM 37% | [11]; [17] 37% | [12]; at 1.2 µM -22% | [12]; at 3.7 µM -20% | [12]; at 11.0 µM 38% | [13]; at 1.2 µM 21% | [13]; at 3.7 µM 35% | [14]; at 1.2 µM 4% | [14]; at 3.7 µM 2% | [14]; at 11.0 µM 59% | [15]; [17] 22% | [16]; at 1.2 µM 0% | [16]; at 3.7 µM 13% | [16]; at 11.0 µM 61%
active: [1]; at 33.0 µM 88% | [1]; at 100.0 µM 99% | [2]; at 33.0 µM 84% | [2]; at 100.0 µM 98% | [3]; at 100.0 µM 92% | [4]; at 11.0 µM 78% | [4]; at 33.0 µM 98% | [4]; at 100.0 µM 99% | [5]; at 33.0 µM 91% | [5]; [18] 94% | [5]; at 50.0 µM 92.5% | [5]; at 100.0 µM 98% | [6]; at 33.0 µM 93% | [6]; [18] 98% | [6]; at 50.0 µM 93.5% | [6]; at 100.0 µM 99% | [7]; at 33.0 µM 95% | [7]; at 100.0 µM 99% | [8]; [18] 96% | [8]; at 50.0 µM 93.5% | [9]; at 33.0 µM 85% | [9]; at 100.0 µM 98% | [10]; [18] 93% | [10]; at 50.0 µM 90.9% | [11]; at 11.0 µM 76% | [11]; at 33.0 µM 96% | [11]; [18] 98% | [11]; at 50.0 µM 92.4% | [11]; at 100.0 µM 99% | [12]; at 33.0 µM 95% | [12]; at 100.0 µM 95% | [13]; at 11.0 µM 82% | [13]; at 33.0 µM 97% | [13]; at 100.0 µM 99% | [14]; at 33.0 µM 96% | [14]; at 100.0 µM 99% | [15]; [18] 98% | [15]; at 50.0 µM 91.2% | [16]; at 33.0 µM 94% | [16]; at 100.0 µM 99%
